High-throughput results as filed in PubChem BioAssay.
Rows were chosen to be rich in hits. Some 11% of all compounds tested hit in one or more screens of this group.
BAZ2B inh: BAZ2B (human) inhibition; AID 504333; Potency, µM (series often up to 114 µM), inactives show top-dose activity change, negative = inhibition, actives largely listed as inhibitors; AlphaScreen BAZ2B-H3K14Ac peptide displacement; 360,000 compounds, 4.4% hits; note: % is set by controls: 0 for no effect and ±100 for the full control effect; nearly all actives have a fitted effect of over 60% in size
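Protein-peptide AlphaScreen: BAZ2B 50 nM, b-H3K14Ac 50 nM, 1x PBS pH 7.4 + 0.01% Tween-20. Preincubation 30 min RT; cpd 30 min RT (top 110 uM); beads 20 min RT, light-protected.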
L3MBTL1 inh: inhibitors of human L3MBTL1 | Q9Y468 | AlphaScreen L3MBTL1–H3K9me1 peptide binding | Potency, µM (series often up to 57.1 µM), for inactives: top-dose activity, negative = inhibition, hits mostly inhibitors | 230,000 compounds, 0.66% hits | AID 485360; note: % is set by controls: 0 for no effect and ±100 for the full control effect; nearly all actives have a fitted effect of over 60% in size
Target sequence (Q9Y468 whole entry, looked up): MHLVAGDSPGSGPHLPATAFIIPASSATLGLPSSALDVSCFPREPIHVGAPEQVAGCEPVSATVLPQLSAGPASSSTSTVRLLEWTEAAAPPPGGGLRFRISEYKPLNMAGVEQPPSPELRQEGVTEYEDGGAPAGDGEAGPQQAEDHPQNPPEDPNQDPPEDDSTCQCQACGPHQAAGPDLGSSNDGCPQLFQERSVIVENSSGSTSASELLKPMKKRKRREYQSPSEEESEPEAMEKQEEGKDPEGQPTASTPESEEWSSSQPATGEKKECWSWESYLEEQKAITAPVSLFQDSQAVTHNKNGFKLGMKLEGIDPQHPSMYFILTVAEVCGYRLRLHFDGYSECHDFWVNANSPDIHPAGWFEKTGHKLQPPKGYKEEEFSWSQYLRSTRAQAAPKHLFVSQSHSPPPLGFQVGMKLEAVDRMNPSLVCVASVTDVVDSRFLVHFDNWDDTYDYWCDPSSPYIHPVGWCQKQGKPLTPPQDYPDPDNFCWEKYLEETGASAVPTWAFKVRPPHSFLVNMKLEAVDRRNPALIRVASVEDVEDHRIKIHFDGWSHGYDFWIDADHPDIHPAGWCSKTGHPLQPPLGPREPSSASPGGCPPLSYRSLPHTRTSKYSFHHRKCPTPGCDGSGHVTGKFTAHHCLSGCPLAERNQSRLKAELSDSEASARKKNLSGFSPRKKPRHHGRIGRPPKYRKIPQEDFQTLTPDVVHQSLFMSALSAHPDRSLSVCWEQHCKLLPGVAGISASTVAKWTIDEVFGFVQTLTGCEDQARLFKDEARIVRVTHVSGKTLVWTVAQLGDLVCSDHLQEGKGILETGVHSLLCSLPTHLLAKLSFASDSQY
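Read-out is AlphaScreen signal from streptavidin donor and nickel chelate acceptor beads (10 ug/mL final each) bridging L3MBTL1 (50 nM) and biotinylated K9-monomethylated H3(1-15) peptide (75 nM), after 30 min compound exposure at room temperature.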
G9a inh: G9a (human) methyltransferase inhibition; Q96KQ7; 350,000 compounds, 8.8% hits; Potency, µM (doses to about 102 µM), for inactives: top-dose activity, negative = inhibition, actives largely listed as inhibitors; G9a H3K9 monomethylation, AlphaScreen, 2 h; AID 504332; note: % is set by controls: 0 for no effect and ±100 for the full control effect; nearly all actives have a fitted effect of over 75% in size
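Using a bead-based AlphaScreen, monomethylated H3K9 product from 2 h room-temperature reactions (G9a 20 nM, peptide 500 nM, SAM 20 uM) was detected with 0.5 ug/mL rabbit anti-H3K9me1 antibody.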
JMJD2A Tudor inh: inhibitors of human JMJD2A Tudor domain | AID 504339 | 390,000 compounds, 4.4% hits | Potency, µM (titrated, usually from 114 µM), for the others: at the top dose activity change, negative = inhibition, usual class: inhibitors | AlphaScreen JMJD2A-Tudor / H3K4me3 peptide binding | O75164; note: % is set by controls: 0 for no effect and ±100 for the full control effect; nearly all actives have a fitted effect of over 50% in size
HP1b chromo inh: HP1-beta chromodomain-methylated histone interaction inhibition. 390,000 compounds, 0.56% hits. P83916. AlphaScreen HP1-beta / biotin-H3K9me3 peptide binding. Potency, µM (titrated, usually from 114 µM), for the others: top-dose activity change, negative = inhibition, hits mostly inhibitors. AID 540317; note: nearly all actives have a fitted effect of over 70% in size
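Compound inhibition of the preformed complex between 50 nM HP1-beta and 50 nM biotinylated H3K9me3 peptide was read by AlphaScreen. Buffer was PBS pH 7.4 with 0.01% Tween-20. Incubations ran 30 min at room temperature, with 10 ug/mL donor/acceptor beads.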
An asterisk follows results filed as active; ? = inconclusive; nt = not tested or not shown; ! = a repeat was not active; [ ] = remark or other dose. Calls come from the whole dose curve; as a rule, active = well fitted inhibition curve with a large enough effect; inconclusive = small, poorly fitted or top-dose-only effect; inactive = no such curve, though single readings can be large or run the other way. Potency is the fitted concentration of half-maximal effect.

SMILES	BAZ2B inh	L3MBTL1 inh	G9a inh	JMJD2A Tudor inh	HP1b chromo inh
CCOCc1cc(CN2CCN(c3cccc(C(F)(F)F)c3)CC2)c(O)c2ncccc12	28µM*	nt	-16%[59 µM]	56µM*	21%
CCOc1cc(/C=C2/C(=N)N3C(=NC2=O)SN=C3S(C)(=O)=O)ccc1OS(=O)(=O)c1ccccc1	?	nt	nt	?	-7%[57 µM]
COc1ccc(CCNC(=O)c2ccc3c(c2)N(Cc2ccccc2C)C(=O)c2ccccc2S3)cc1OC	13%	nt	-2%[59 µM]	-28%	53%
Cc1cc(C)n2nc(CNC(=O)c3ccc(Cl)cc3)nc2n1	7%	nt	11%[59 µM]	1%	78%
C(=N\N1CCN(Cc2cccc3ccccc23)CC1)/c1cccs1	13µM*	-4%	50µM*	40µM*	?
C=C1C(=O)[C@]23[C@H](O)[C@H]1CC[C@H]2[C@@]12COC3(O)[C@H](O)[C@@H]1C(C)(C)CC[C@@H]2O	nt	nt	7.1µM*	nt	nt
CN(C)C(=O)c1ccc(-c2cncnc2NCCc2cnc[nH]2)cc1	nt	nt	-2%[0.501 µM]	nt	nt
O=C(O)CSc1ccccc1C(=O)O	-10%	nt	45µM*	-25%	10%
COC(=O)C1=C[C@@H](C(=O)OC)C2C3=C(C(=O)[C@@]2(C)NC(=O)c2ccccc2)[C@H](C)[C@@H]2C(=O)N(C)C(=O)[C@@H]2[C@@H]3C1 (stereo not given in full)	nt	nt	nt	-16%	8%
COc1ccc(N2Cc3ccccc3C2=NC(=O)c2ccc(C)cc2)cc1OC	-38%	-11%	45µM*	?	12%
O=C(/C=C/c1cccs1)NC(=S)Nc1ccccc1	32µM*	-21%	nt	?	2%
CCCOc1ccc(C2C(=O)N(C3CCCCC3)CC(=O)N2CCc2ccccc2)cc1OC (stereo not given)	-18%	nt	-24%[59 µM]	-24%	31%
COC(=O)c1ccc(NC(=O)C(=O)NCCc2csc(-c3ccc(F)cc3)n2)cc1	4%	nt	13%[59 µM]	-8%	13%[57 µM]
c1ccc2[nH]c(SCc3cn4ccccc4n3)nc2c1	-12%	3%	45µM*	-22%	24%
O=S(=O)(NCCSCc1ccc(Cl)cc1Cl)c1ccc2c(c1)OCCO2	1%	8%	24%	79µM*	2%
CCCCC(CC)Cn1c(Oc2ccccc2)nc2c1c(=O)n(C)c(=O)n2C (stereo not given)	nt	nt	?	1%	-13%
CCCN1CCN(C(=S)Nc2ccc3nc(N4CCN(CC)CC4)cc(C)c3c2)CC1	-19%	nt	45µM*	-26%	-7%
CCCCCCCCCCCCC/C=C/[C@@H](O)[C@@H](N)COP(=O)(O)O	nt	nt	34%[59 µM]	nt	nt
C=C(C)Cn1c(N2CCN(c3ccc(OC)cc3)CC2)nc2c1c(=O)n(C)c(=O)n2C	?	nt	17%[59 µM]	?	-9%
COc1ccc(C(NCC(=O)NC(C)c2ccc(Cl)cc2)c2ccccc2)cc1 (stereo not given)	79µM*	nt	6%[2.33 µM]	25µM*	?
NNCCc1ccccc1	-17%	5%	19µM*!	79µM*	20%
O=C(Nc1cccc(C(F)(F)F)c1)C1CCCN(S(=O)(=O)c2cccc3nonc23)C1 (stereo not given)	3%	nt	-2%[59 µM]	-2%	48%
O=C1OCC(CO)(CO)N=C1NNc1cc(Cl)ccc1Cl	2%	2%	50µM*	-19%	-10%
CCn1ccc2cc(S(=O)(=O)N3CCC(C(=O)NCCOC)CC3)ccc21	-2%	nt	0%[59 µM]	0%	27%[57 µM]
O=c1cc[nH]c2c1ccc1c(=O)cc[nH]c12	-26%	nt	45µM*	?	14%
SMILES	BAZ2B inh	L3MBTL1 inh	G9a inh	JMJD2A Tudor inh	HP1b chromo inh
Cc1ccc2oc3c(c(=O)c2c1)C(c1ccccc1F)N(c1ccccn1)C3=O (stereo not given)	-1%	nt	-5%[59 µM]	-6%	16%
CCN(CC)S(=O)(=O)c1cc(C(=O)Nc2ccccc2[N+](=O)[O-])ccc1Cl	?	-21%	28µM*	?	?
Cc1sc2ncn(CC(=O)N(C)c3cccc(C(F)(F)F)c3)c(=O)c2c1S(=O)(=O)N1CCN(c2ncccn2)CC1	-10%	nt	-33%[59 µM]	-13%	13%
Cc1cc(C)n2c(Br)c(CN3CCCC(C)C3)nc2n1 (stereo not given)	-15%	-17%	5%	0%	39%
CC(=O)c1cccc(NC(=O)CSc2ccc(-c3ccco3)nn2)c1	-38%	nt	32µM*	?	-2%
COc1ccc(C(=O)O)cc1NS(=O)(=O)c1cccc2nsnc12	1%	-16%	4µM*	7%	49%
Cc1ccc(-c2ccc(/C=N\NC(=O)C3C(=O)NCC3c3ccccc3)o2)cc1Cl (stereo not given)	2%	nt	?	?	-7%
COc1ccc(OC)c(CCNC(=O)c2ccc3c(c2)N(Cc2ccc(F)cc2)CCS3)c1	?	nt	14%	-34%	27%
N/C(=N\OC(=O)COc1ccc(Br)cc1Cl)c1ccccn1	7%	9%	?	79µM*	20%
CCNc1ncc2nc(-c3ccccc3)c(=O)n(Cc3cccs3)c2n1	nt	nt	-4%[0.501 µM]	nt	nt
Cc1ccc(N=Cc2ccc(O)cc2O)cc1F	-35%	-5%[11.4 µM]	10µM*	-21%	18%
O=C(/N=C1/c2ccccc2CN1c1ccccc1)Nc1ccccc1	-12%	-1%	12%[59 µM]	-13%	34%
CSC1=NC(C(Cl)(Cl)Cl)N=C(c2ccc(C)cc2)N1 (stereo not given)	-20%	18%	14µM*	-5%	59%
COc1cc(-c2nc(SCC(=O)Nc3ccc4c(c3)OCO4)c(-c3ccccc3)[nH]2)cc(OC)c1OC	?	nt	11µM*	?	?
Cc1ccc(NC2=CC(=O)C(=O)c3ccccc32)c(C)c1	?	-1%	-2%[2.33 µM]	-14%	17%
COc1cccc(CNC(=O)c2sc3nc(C)cc(C)c3c2-n2cccc2)c1OC	-8%	nt	-3%[59 µM]	-17%	15%
CCOC(=O)c1cccc(NC(=O)CCSCCc2ccccn2)c1	2%	nt	-4%[59 µM]	-9%	-4%
COc1ccc(CNc2ncccn2)cc1OC	-27%	-1%[11.4 µM]	-1%	-15%	32%
COc1ccc(CCN2CC(C(=O)NCCc3cnn(C)c3)CCC2=O)cc1 (stereo not given)	-5%[57.1 µM]	nt	23%	20µM*	22%
N=C(N)SCCc1cccc(CCSC(=N)N)c1	nt	nt	3.5µM*	-7%	23%
CCOc1ccccc1C1C(C(=O)Nc2ccccc2)=C(C)Nc2nc(-c3ccccc3)nn21 (stereo not given)	-8%	nt	-11%[59 µM]	-18%	29%
Cc1ccccc1CNC1CCCCC1	8%	7%	-10%[59 µM]	-13%[57.1 µM]	41%
COc1ccccc1N1CCN(/N=C\c2sccc2C)CC1	13µM*	nt	16µM*	?	-25%
CCCCC1CCC(C(=O)N(CCCC)c2c(N)n(CCCC)c(=O)[nH]c2=O)CC1 (stereo not given)	-15%	nt	nt	-12%	-3%
